According to PubChem BioAssay AID448 (National Center for Advancing Translational Sciences (NCATS), 2006):
Out of some 65,000 compounds screened, about 45 (0.07%) were called active. Only a sample is shown. Values without a mark were called inactive. Calls come from the whole dose curve.

test system: Schistosoma mansoni peroxiredoxin 2 (Prx2); assay: Schistosoma Mansoni Peroxiredoxins (Prx2); settings: S. mansoni Prx2 activity coupled to TGR/GSH (TGR is thioredoxin glutathione reductase), NADPH fluorescence loss, qHTS
Description: NIH Molecular Libraries Screening Centers Network [MLSCN]
NIH Chemical Genomics Center [NCGC]
David Williams [Illinois State University]
Schistosoma mansoni, a causative agent of schistosomiasis, resides in the bloodstream of their host up to 30 years without being eliminated by the host immune attack. One proposed survival mechanism is the production of an antioxidant "firewall" that neutralizes the oxidative assault of the host's immune attack. Schistosoma mansoni peroxiredoxins (Prx) are important parasite antioxidant proteins that play a crucial role in redox balance mechanisms. […] First, the proteins are essential for the parasite survival. […] Third, the protein(s) is amenable for study at the molecular level and can be produced in bacteria in large quantities, in soluble and active form. Inhibition of Prx activity was screened in a coupled-enzyme format with reducing equivalents being transferred from NADPH to […] intermediate via thioredoxin/glutathione reductase (TGR)-catalyzed reaction, then from thioredoxin to hydrogen peroxide via Prx-catalyzed electron transfer. A decrease in the fluorescence intensity of NADPH was used to measure the enzyme activity. Purified S. mansoni TGR and Prx were provided by Professor David L. Williams, Illinois State University.
NCGC Assay Protocol Summary:
100 mM phosphate buffer, pH 7.4, 10 mM EDTA, 0.01% Tween-20.
100 uM NADPH/25 nM TGR/700 uM GSH/50 nM Prx2 mixture in columns 1, 2, 5-48. Titration of control potassium antimonyl tartrate (PAT, from 1 mM, then 1:5) pin-transferred to lower half of column 2. Column 1 and upper half of column 2 are neutral (100% activity).
Three uL of reagents were dispensed to 1536-well Greiner black plates. Compounds and controls (20 nL) were transferred via Kalypsys PinTool. The plates were incubated for 15 min at room temperature, and then a 1 uL aliquot of 400 uM NADPH/700 uM GSH was added, immediately followed by a 1uL aliquot of 2.5 mM H2O2 (to start the reaction). The plate was transferred to ViewLux (Perkin-Elmer) High-throughput CCD imager where kinetic measurements (every 30 sec, for a total of 8 min) of NADPH fluorescence were taken using 365 nm excitation/450 nm emission filter set. During dispense, enzyme-containing reagent bottles were kept submerged into 4 deg C water bath to minimize degradation.
Keywords: NIH Roadmap, MLSCN, MLI, MLSMR, David Williams, Peroxyredoxin, Schistosoma mansoni, prx2, prx, , qHTS, NCGC
Potency is the fitted concentration of half-maximal effect.

Row | SMILES | Potency [µM]
1 | Oc1ccc2ccccc2c1C=NCc1c(O)ccc2ccccc12 | > 57
2 | CC(C)(O)[C@H]1[C@H]2OC(=O)[C@@H]1[C@]1(O)C[C@H]3O[C@]34C(=O)O[C@H]2[C@]14C | > 25.6
3 | CC(C)[C@H](CO)Nc1nc(Nc2cc(N)cc(Cl)c2)c2ncn(C(C)C)c2n1 | > 57
4 | O=c1[nH]c(=O)n([C@H]2C[C@H](O)[C@H](CO)O2)cc1Br | > 57
5 | COc1cccc(Cn2c(=O)c(CCc3ccccc3)nc3cnc(N(C)C)nc32)c1 | > 11.4
6 | COc1ccccc1CNc1ncncc1-c1cccnc1 | > 57
7 | COc1ccc(NC(=O)N2CC3(CCN(C(C)=O)CC3)C2)cc1 | > 57
8 | Cc1ccccc1-c1nc(N(C)Cc2ccco2)c2ccccc2n1 | > 57
9 | O=C(c1cc(C(F)(F)F)cc(C(F)(F)F)c1)N1CCC2(CCCN(Cc3ccncc3)C2)CC1 | > 57
10 | C[C@H](CCC(=O)NCC(=O)O)[C@H]1CC[C@H]2[C@H]3[C@@H](C[C@@H](O)[C@]12C)[C@]1(C)CC[C@H](O)C[C@@H]1C[C@@H]3O | > 57
11 | Cc1nc2cnc(Nc3ccccc3)nc2n(C[C@H]2CCCO2)c1=O | > 57
12 | CC[N+](C)(CC)CCC[n+]1c(-c2ccccc2)c2cc(N)ccc2c2ccc(N)cc21 | > 57
13 | NCC[Se][Se]CCN | > 57
14 | CCCC[C@H]1C(=O)N(c2ccccc2)N(c2ccc(O)cc2)C1=O | > 57
15 | FC(F)(F)c1ccccc1-c1cc(NCc2ccccc2)ncn1 | > 57
16 | O=C(Nc1cccc(F)c1)N1CC2(CCN(C(=O)c3cnccn3)CC2)C1 | > 57
17 | COCCn1c(=O)c(CCc2ccccc2)nc2cncnc21 | > 57
18 | O=C(c1cnccn1)N1CCC2(CCCN(Cc3ccccc3)C2)CC1 | > 57
19 | COc1ccc(-c2nc3cnc(Oc4ccccc4)nc3n(Cc3cccs3)c2=O)cc1 | > 57
20 | COCCn1c(=O)c(-c2cccs2)nc2cncnc21 | > 57
21 | Cc1noc(C)c1-c1nccc(N2CCOCC2)n1 | > 57
22 | O=C(c1cc(C(F)(F)F)cc(C(F)(F)F)c1)N1CCC2(CCCN(c3ccccn3)C2)CC1 | > 57
23 | C/C=C1\C(=O)C[C@@H]2[C@@H]3CCC4=CC(=O)CC[C@@]4(C)[C@H]3CC[C@@]12C | > 57
24 | CS(=O)(=O)N1CCC[C@@]2(CCN(c3ccncc3)C2)C1 | > 57
25 | CCS(=O)(=O)N(C)[C@@H]1c2cc(C#N)ccc2OC(C)(C)[C@H]1O | > 57
26 | O=C(c1ccco1)N1CCC[C@@]2(CCN(Cc3nccs3)C2)C1 | > 57
27 | COC(=O)[C@@]1(Cc2ccc(F)cc2)[C@H]2c3cc(C(=O)N4CCCC4)n(C[C@H](O)CO)c3C[C@H]2CN1C(=O)c1ccccc1 | > 57

Row | SMILES | Potency [µM]
28 | Cc1nc2cnc(Nc3ccccc3)nc2n(Cc2ccc(F)cc2)c1=O | > 57
29 | O=C(c1cccc(F)c1)N1CCC2(CC1)CCN(c1ccccc1)CC2 | > 57
30 | Cc1nc2cnc(Oc3cccc(Cl)c3)nc2n(C2CC2)c1=O | > 57
31 | NC[C@@H]1O[C@H](O[C@@H]2[C@H](O[C@@H]3O[C@H](CO)[C@@H](COC[C@H]4O[C@@H](CN)[C@@H](O)[C@@H](O)[C@@H]4N)[C@@H]3O)[C@@H](O)[C@@H](N)C[C@H]2N)[C@@H](N)[C@H](O)[C@@H]1O | > 57
32 | CC(C)(C)NCC[C@@H](O)c1cc(C(F)(F)F)nc2c(C(F)(F)F)cccc12 | > 57
33 | CCNCCCNCCCNCCCNCC | > 57
34 | COCC(=O)N1CCC2(CCCN(c3ccccc3)C2)CC1 | > 57
35 | c1cncc(-c2nc(N3CCNCC3)c3ccccc3n2)c1 | > 57
36 | c1ccc(CCN2CCN=C2Cc2ccccc2)cc1 | > 57
37 | COC(=O)[C@@]1(Cc2ccccc2)[C@H]2c3cc(C(=O)N4CCCC4)n(Cc4ccc(C)o4)c3C[C@H]2CN1C(=O)c1ccccc1 | > 57
38 | Cc1nc2cnc(N3CCNCC3)nc2n(Cc2ccc(F)cc2)c1=O | > 57
39 | COC(=O)[C@H](C)[C@H]1C[C@]1(C)[C@H](NC(=O)OCc1ccccc1)c1ccccc1 | > 57
40 | O=c1c(-c2ccc(F)cc2)nc2cnc(N3CCNCC3)nc2n1Cc1cccs1 | > 11.4
41 | CCC[C@@H]1C[C@@]1(CCC)C(NS(=O)(=O)c1cccc2cccnc12)c1ccc(Cl)cc1 (stereo partly drawn) | > 57
42 | NS(=O)(=O)c1cc(C(=O)O)c(Cl)c([N+](=O)[O-])c1Cl | > 57
43 | O=c1[nH]c(=O)c2nc3ccccc3nc2[nH]1 | > 57
44 | N#Cc1ccc(CN2CCCC3(CCN(C(=O)c4ccco4)CC3)C2)cc1 | > 57
45 | CC(=O)N1CCC2(CCCN(Cc3ccccc3)C2)CC1 | > 57
46 | CN1[C@H]2CC(OC(=O)[C@@H](CO)c3ccccc3)C[C@H]1[C@H]1O[C@H]12 (stereo partly drawn) | > 57
47 | COc1ccc2nccc(C(=O)O)c2c1 | > 25.6
48 | CN(Cc1ccco1)c1cc(-c2ccccc2C(F)(F)F)ncn1 | > 57
49 | COc1ccc(-c2nc3cnc(N(C)C)nc3n(Cc3cccs3)c2=O)cc1 | > 57
50 | Cn1cccc1C(=O)N1CCC2(CC1)CN(c1cccc(-c3ccccc3)c1)C2 | > 57
51 | O=C(c1ccc([N+](=O)[O-])cc1)[C@@H](Br)[C@@H](Br)c1ccnc2ccccc12 | > 57
52 | CCCN(C/C=C\I)[C@@H]1CCc2cccc(O)c2C1 | > 57
53 | O=C(c1ccncc1)N1CCC2(CCCN(C(c3ccccc3)c3ccccc3)C2)CC1 | > 57
